The assay deals with RUNX1 (UniProt Q01196). Put plainly: RUNX1 binding intensity (PBM fluorescence) in presence of ETS1, normalised to RUNX1-only experiment (arbitrary fluorescence units); higher = stronger binding. The following applies: RUNX1 concentration 2 nM; ETS1 concentration 25 nM. How it is done: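 Cooperative gcPBM on 36-bp genomic probes with neighbouring ETS1 and RUNX1 sites. Recombinant human RUNX1 (2 nM) was incubated alone or with ETS1 (25 nM) and detected with anti-RUNX1 antibody plus Alexa488 secondary. Values are medians over 4 replicate spots; the RUNX1+ETS1 data were normalised to the RUNX1-only data. The probes sit in constant array flanks that are not printed.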
RUNX1, sequence (Q01196 whole entry): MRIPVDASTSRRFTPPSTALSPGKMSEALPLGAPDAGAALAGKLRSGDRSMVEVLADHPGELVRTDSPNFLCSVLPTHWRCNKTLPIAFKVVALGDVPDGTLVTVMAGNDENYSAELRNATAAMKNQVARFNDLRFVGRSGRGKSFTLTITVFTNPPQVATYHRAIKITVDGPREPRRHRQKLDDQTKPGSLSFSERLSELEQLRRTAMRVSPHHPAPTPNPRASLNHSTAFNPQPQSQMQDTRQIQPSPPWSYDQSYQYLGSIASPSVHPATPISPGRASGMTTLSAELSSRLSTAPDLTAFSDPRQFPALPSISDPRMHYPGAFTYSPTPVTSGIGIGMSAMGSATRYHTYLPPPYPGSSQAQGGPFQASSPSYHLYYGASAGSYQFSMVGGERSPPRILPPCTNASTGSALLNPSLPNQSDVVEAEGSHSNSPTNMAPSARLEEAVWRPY
Consider ACTTGACTTCCTGTGGGGTGTGTGGTGTCTGCACTT, for which the RUNX1 binding intensity came out at 2010.

As for CCCAGCCGAGGGAGGAAGCCTGCGGTCACTGCCATC, the RUNX1 binding intensity was determined as 3190.

In the case of AAACTACACCTCAGAGGATGTGGTTCCTTCTCTCAT, the RUNX1 binding intensity was 946.

GGGTCGCGGCCTTCCGGCGAACGCGGTTACCGTGGA: the RUNX1 binding intensity worked out at 1380.

With AGAGTCTTTTTTCCTGAGCGTTTGCGGTTTTGACTT, the RUNX1 binding intensity was determined as 19500.

With CAAGAGCCGGAAGTCCCTTGTGCCGCAGTCCTTCCC, the RUNX1 binding intensity was 1510.

Turning to CTTCAAAGTCAGGAAACCGTTAAACCACACTGCATC, the RUNX1 binding intensity was 1360.

In the case of GGCGGGGCATCCGGCAGCACCGCCTGCGGGCGCCCG, the RUNX1 binding intensity came to 1070.

With GGATGAACAGGAAGCTAAAGTAAATACCACAGTGAC, the RUNX1 binding intensity was 1190.

As for AATTGAGACAGGAAATGTTGGTTTGTGGTCAGGCAC, the RUNX1 binding intensity stood at 3130.

As for TATTCTTCCTGTACTTAAGCTTGCTGGTGTGGTTTC, the RUNX1 binding intensity was 1560.

With AGTCAGCAGAGAGGAAGTGGTTAGTCCTGCCTTGAA, the RUNX1 binding intensity turned out to be 1870.

AAACATCATAGGAAGTGGATTTTGTGGTGAGAGACA: the RUNX1 binding intensity was 1130.

With CTCGCGATTCCTCTTCCGCTGCGGTCTCCTTAACAC, the RUNX1 binding intensity was 2170.

In the case of GGAACAGGAAAAGCCTCCGGCAGCCCCTGCGGGCGG, the RUNX1 binding intensity turned out to be 920.

With GCTGTCCGTTTCCGAGATGTTAATGCGGGGTCTTGC, the RUNX1 binding intensity worked out at 1070.

Regarding GCAGAACCAGAAACAGGATGTGGGTTCCCCTTTAAG, the RUNX1 binding intensity is 4550.

Take TGCACGGTAAGCAGGAAGCTGCGGCCGAGCTGAGTC: the RUNX1 binding intensity stood at 1030.

As to GTGGTCTCTCCCGGAAAAACCACTTCCACCGAGAAC, the RUNX1 binding intensity was determined as 1270.

Take TGAGGAGAGCGAGGAAGTGGTTTTCTCTTCGCACAG: the RUNX1 binding intensity stood at 948.

With TCTCGTCCGGTCCTTGCTCCCCCTCCCCGCAGCGCT, the RUNX1 binding intensity is 1980.

For GGGCCCACATCCGGCGCGCGCAACCGCAGCCTACTG, the RUNX1 binding intensity was 13100.

TTCAACAGGATATTGCTTTGTTACCACAGGCCCTTT: the RUNX1 binding intensity came out at 1490.

GGCGGAAGCTGCCGCTGCCTTGCGCCCCCACACACG: the RUNX1 binding intensity was determined as 1040.

Regarding GCGGAGGCGGAAGTCGTGCTGCTGCTGACCACGGCT, the RUNX1 binding intensity is 1370.

In the case of ACAAGGAGGAAAAGGAAATGAACCACGAATAGCAAA, the RUNX1 binding intensity stood at 948.

As to TTCTCATCCGGCCGGCTTGCTTTCCCCTGCGGTCGT, the RUNX1 binding intensity is 1650.

As to GTGTGCGTGAGAAGAGGAAGTGGTTAGGAAGACACA, the RUNX1 binding intensity came out at 1900.

As for GCAGCTCTGGCAGGATGCGGTTAAATATGTAGCCAC, the RUNX1 binding intensity stood at 11300.

Regarding ATGGTGTAGAGAGGATGTGGGCTTTAAGGTCAGAGA, the RUNX1 binding intensity was found to be 1000.

On to AACTGTCTCTACCCAGGAAGTGGTTTTATTTAAAAG, for which the RUNX1 binding intensity amounted to 2190.

GAGTACAGGAAATGCAAAGTAAAACCACAGTGAGAT: the RUNX1 binding intensity came out at 1850.

For ACACCGGAAGCCCAACAGCATGCCGAGTAACCACCC, the RUNX1 binding intensity came to 1310.

On to TCCTGTAGTTTCCGGCTGAAGTGGTAAGGTTTTTGA, for which the RUNX1 binding intensity stood at 1750.

With GAGGCAGGCGGATGTCAGTGTGGTTAGAGCACAGTG, the RUNX1 binding intensity stood at 1960.

With CGGGACTTCCTGTCTTCCCTGTTGCGGAGCTCTGAA, the RUNX1 binding intensity came out at 2000.

In the case of AGAAGCTGCACCCGGAAATGAAACCACCAGGACCTC, the RUNX1 binding intensity worked out at 1380.

On to GGATGACATCCGGCACCAACTTAACCACTAATCTCA, for which the RUNX1 binding intensity is 2410.

Consider CGGGGTTTCCTGGTGGCTGCGAGCGGTGGGGACGGC, for which the RUNX1 binding intensity came out at 1140.

For the sequence ACCCTACTTCCGTTGCTGTGTTGCGGAGGTGACCTA, the RUNX1 binding intensity came to 1700.
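Further: Full-length recombinant human ETS1 or RUNX1 bound to double-stranded 36-bp genomic probes on microarrays, detected by protein-specific primary antibody and Alexa488 secondary, spot fluorescence as median of four replicate spots.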
